According to PubChem BioAssay AID431 (Sanford-Burnham Center for Chemical Genomics, 2006):
Screen size: about 63,000 compounds; about 1,100 (1.7%) were called active.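 Rule for the calls: active = compounds whose percent cytotoxicity in the single-dose primary screen, scaled between solvent and toxic-drug controls, exceeds 50; inactive = the rest.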 This excerpt belongs to a sample that is enriched for actives. Entries with a potency or affinity are not part of this list.

assay: viability loss of HPDE-C7K cells – cell-based, fluorescence, HTS, primary screen (AID 431); settings: HPDE-C7K KRASV12 cells, Alamar Blue viability, 48 h; at 10 µM; hits give high values;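 note: 0% = DMSO solvent wells and 100% = doxorubicin-treated wells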

Row | Structure (SMILES) | cytotoxicity
1 | On1cnnc1-c1ccccc1 | -12.7% (inactive)
2 | O=C(COC(=O)C(O)c1ccccc1)NC12CC3CC(CC(C3)C1)C2 (configuration not stated) | -12.9% (inactive)
3 | Cc1cc(C(=O)CSc2nnc(Nc3ccccc3)s2)c(C)n1CC1CCCO1 (configuration not stated) | 1.1% (inactive)
4 | O=C(O)c1ccc(CN2C(=O)CSC2=S)cc1 | -5.7% (inactive)
5 | CCCCOc1ccccc1-c1cc(C(=O)O)[nH]n1 | -9.2% (inactive)
6 | COC(=O)c1sc(NC(=O)c2ccco2)nc1C | -3.1% (inactive)
7 | CCOc1ccc(-c2nc(N)nc(C)c2-c2ccc(OC)c(OC)c2)c(O)c1 | 9.6% (inactive)
8 | COc1ccc(C(N)=O)cc1N | -1% (inactive)
9 | Cc1ccc2cc(CN(C(=O)c3ccco3)c3ccccc3)c(=O)[nH]c2c1 | -0.6% (inactive)
10 | O=C(c1ccc2ccccc2c1)N1CCN(c2ccc(O)cc2)CC1 | 65.9% (active)
11 | CCOC(=O)c1[nH]c(C)c(C(=O)N2CCc3ccccc32)c1C | 57.6% (active)
12 | Cc1oc2c(CN3CCOCC3)c(O)ccc2c(=O)c1-c1ccccc1 | -12.9% (inactive)
13 | O=C(Cc1ccccc1)N(c1ccc(F)cc1)C1C=CS(=O)(=O)C1 (configuration not stated) | 3.4% (inactive)
14 | COc1ccc(-c2c(C)nn3c(N4CCN(Cc5ccccc5)CC4)cc(C)nc23)cc1OC | -4% (inactive)
15 | COC(=O)C1=CN(CC2CCCO2)C=C(C(=O)OC)C1c1cc(OC)c(OC)c(OC)c1 (configuration not stated) | 9.3% (inactive)
16 | CCc1nc2sc3c(c2c(=O)n1N)CCC3 | -6.1% (inactive)
17 | O=C(Nc1ncc(Cc2ccccc2)s1)c1cccs1 | 4.6% (inactive)
18 | Cc1ccc(NC(=O)c2oc3ccccc3c2NC(=O)c2ccc3c(c2)OCO3)cc1 | -7.7% (inactive)
19 | O=C(CSc1nnc(-c2ccccc2)o1)n1c2c(c3ccccc31)CCCC2 | 69.9% (active)
20 | O=C(O)c1ccc(N2CCCCC2)cc1 | -1.2% (inactive)
21 | O=S(=O)(c1cccc(Cl)c1)N1CCCC1 | -5.7% (inactive)
22 | O=C1c2ccccc2C(=O)N1CCc1nc(-c2cccnc2)no1 | -7.3% (inactive)
23 | CCn1c2ccccc2c2cc(NC(=O)CSc3nnnn3-c3ccccc3)ccc21 | 5.6% (inactive)
24 | COC(=O)Nc1nc2ccc(Sc3ccccc3)cc2[nH]1 | 57.5% (active)
25 | N#CC1=C(N)SC(N)=C(C#N)C1c1ccnc2ccccc12 | -13.5% (inactive)

Row | Structure (SMILES) | cytotoxicity
26 | COc1ccccc1-c1nnc(NC(=O)c2ccc(S(=O)(=O)N(C)C)cc2)o1 | -3.2% (inactive)
27 | COc1ccc(NS(=O)(=O)c2cc(C)ccc2NC(=O)c2cc(C)oc2C)cc1 | 69.4% (active)
28 | CCc1nc(SCC(=O)Nc2cc(C)on2)n[nH]1 | -9.6% (inactive)
29 | COCCNC(=O)c1cc2cc(Br)cc(OC)c2oc1=O | 0.9% (inactive)
30 | Oc1cccc(Nc2ncnc3ccccc23)c1 | 4.2% (inactive)
31 | O=C(CN1CCN(c2ccccn2)CC1)N1c2ccccc2CCc2ccccc21 | -4.4% (inactive)
32 | CCOc1ccccc1Nc1nnc(SCc2ccc(C(=O)OC)o2)s1 | 57.3% (active)
33 | Cc1cc(N2C(=O)C(=O)/C(=C(/O)c3ccc(F)cc3)C2c2ccc(F)cc2)no1 (configuration not stated) | 16.6% (inactive)
34 | COc1ccc(C(=O)C(c2ccccc2)N2CCOCC2)cc1 (configuration not stated) | -2.4% (inactive)
35 | Nc1nonc1C(=O)NCCNC(=O)c1ccccc1F | 2.3% (inactive)
36 | CCCCOC(=O)c1ccc(NC(C)=O)cc1 | -20.2% (inactive)
37 | CCCCN(Cc1ccccc1)c1ncnc2nc[nH]c12 | 6.8% (inactive)
38 | CC(=O)OC[C@H]1O[C@@H](n2ccc(=O)[nH]c2=S)C(OC(C)=O)C1OC(C)=O (some centres not stated) | 4.5% (inactive)
39 | COC(=O)c1cccc(NC(=O)C2COc3ccccc3O2)c1 (configuration not stated) | -26.2% (inactive)
40 | OCCN1CCN(C(=S)c2ccc(Cl)cc2)CC1 | -18.6% (inactive)
41 | CCCSC1=N/C(=C\C=C\c2ccco2)C(=O)S1 | 51.9% (active)
42 | CCN(CC)c1ccc(C(=O)Nc2cccc(F)c2)cc1 | 57.4% (active)
43 | O=C(NCCCN1CCN(CCCNC(=O)c2ccccc2F)CC1)c1ccccc1F | -23.8% (inactive)
44 | O=C(CCCn1c(=S)[nH]c2cc3c(cc2c1=O)OCO3)N1CCN(c2ncccn2)CC1 | -12.6% (inactive)
45 | N#CC1=C(N)NC(SCC(=O)O)=C(C#N)C12CCCC2 | -1.2% (inactive)
46 | COc1ccc(NC(=O)N2CCCCC2)cc1 | -3.1% (inactive)
47 | c1ccc(-c2nnc(N3CCN(c4ccccn4)CC3)c3ccccc23)cc1 | -2.1% (inactive)
48 | CCOC(=O)c1c(C)oc2c1c(/C=N/c1ccccn1)c(O)c1ccccc12 | 4.3% (inactive)
49 | c1ccc(Nc2nc(N3CCOCC3)nc(N3CCOCC3)n2)cc1 | 5% (inactive)
50 | COc1ccc(S(=O)(=O)C(C#N)c2nc3ccccc3nc2N2CCCC(C)C2)cc1 (configuration not stated) | 60.2% (active)

Row | Structure (SMILES) | cytotoxicity
51 | O=C(Nc1ccc(N2CCN(Cc3ccccc3Cl)CC2)cc1)c1cccnc1 | 16.7% (inactive)
52 | O=C(CSc1nnnn1-c1ccc2c(c1)OCCO2)c1cccc2c1OCCO2 | 10.2% (inactive)
53 | CCN(CC)c1ccc(NC(=O)c2ccccc2F)cc1 | 50.7% (active)
54 | O=C(O)COc1ccc2nsnc2c1Cl | -27.6% (inactive)
55 | O=C(Nc1ccc2c(c1)OCO2)C1CCCN(S(=O)(=O)c2cccs2)C1 (configuration not stated) | 0.2% (inactive)
56 | Cc1c(/C(O)=C2/C(=O)C(=O)N(CCN3CCOCC3)C2c2cccnc2)cnn1-c1ccccc1 (configuration not stated) | -12.5% (inactive)
57 | Cc1nc(NC2=NCN(Cc3cccnc3)CN2)nc2ccccc12 | 6.2% (inactive)
58 | O=C(NC1CCCC1)C1CC1c1ccccc1 (configuration not stated) | 17.8% (inactive)
59 | CCOc1cccc(C(=O)Nc2ccc(N3CCN(S(C)(=O)=O)CC3)cc2)c1 | -10% (inactive)
60 | COc1cccc(C2=CC(c3ccc(N(C)C)cc3)n3nnnc3N2)c1 (configuration not stated) | -3.6% (inactive)
61 | O=C(Nc1cccc2ccccc12)N1CCN(c2ccccc2)CC1 | 10.4% (inactive)
62 | CCc1nnc(NC(=O)c2ccc(S(=O)(=O)N(CC(C)C)CC(C)C)cc2)o1 | 47.6% (inactive)
63 | CC(=O)OCC1OC(n2ccc(=O)[nH]c2=O)C(O)C1O (configuration not stated) | 0.8% (inactive)
64 | Cc1ccc(NC(=O)c2ccco2)c(NC(=O)c2cccs2)c1 | -4.8% (inactive)
65 | O=C(NC1CCCC1)C(c1cccs1)N(C(=O)c1ccno1)c1ccccc1 (configuration not stated) | 2.6% (inactive)
66 | Cn1nccc1/C=C(/C#N)S(=O)(=O)c1ccccc1 | -21.9% (inactive)
67 | Cn1c(-c2ccc3c(c2)OCO3)cnc1N | 8.4% (inactive)
68 | O=C(Nc1ccc2nc(-c3ccccc3)oc2c1)c1ccco1 | 71.7% (active)
69 | O=C(c1ccccc1)c1ccncc1 | 56.1% (active)
70 | N#CC1=C2SCN(Cc3ccccc3)CN2C(=O)CC1c1cccs1 (configuration not stated) | -0.4% (inactive)
71 | O=C(Nc1ccc(Cl)cc1)NC1CCS(=O)(=O)C1 (configuration not stated) | -15% (inactive)
72 | COc1ccc(NC(=O)c2ccc(COc3ccccc3Br)o2)cc1OC | 40.4% (inactive)
73 | COc1ccc(CCNC(=O)c2c(O)c3cccc4c3n(c2=O)CC4)cc1OC | 3.1% (inactive)
74 | O=C(Nc1ccccc1Cl)c1cnccn1 | -6.1% (inactive)
75 | O=c1c2ccccc2nnn1CSc1nc2cc(Cl)ccc2c(=O)n1Cc1ccco1 | 6.2% (inactive)

Row | Structure (SMILES) | cytotoxicity
76 | Cc1ccc(C2C(C#N)=C(N)Oc3nc(-c4ccccc4)[nH]c32)o1 (configuration not stated) | 0.6% (inactive)
77 | CC1Cc2cc(-c3csc(NC(=O)Cc4cccs4)n3)ccc2N1S(C)(=O)=O (configuration not stated) | 61.4% (active)
78 | Cc1cccn2c(=O)c(C=Nc3ccccc3)c(NCc3ccco3)nc12 | -13.4% (inactive)
79 | CS(=O)(=O)N1CCc2cc(-c3csc(NC(=O)Cc4cccs4)n3)ccc21 | 2.8% (inactive)
80 | CCCn1c(SCCN2C(=O)c3ccccc3C2=O)n[nH]c1=O | 2.1% (inactive)
81 | COc1ccc(-c2nnc(NC(=O)c3ccc(S(=O)(=O)N4CCCc5ccccc54)cc3)o2)cc1 | 49.3% (inactive)
82 | CCOC(=O)c1nc2ccccc2s1 | -9.2% (inactive)
83 | C/C=C/COC(=O)c1[nH]c2c(c1C)C(=O)CC(c1ccco1)C2 (configuration not stated) | 69.1% (active)
84 | O=C(CN(Cc1ccco1)C(=O)CNS(=O)(=O)c1ccc(F)cc1)NCc1ccc(F)cc1 | 1.2% (inactive)
85 | COc1ccc(/C=N/n2cc(-c3ccc(OC)cc3)nc2N)cc1 | 3.7% (inactive)
86 | Fc1cccc(F)c1CN1CCN(c2ncccn2)CC1 | -1.5% (inactive)
87 | C=CCOC(=O)C1=C(C)NC(SCC(=O)Nc2ccc(C)c(Cl)c2)=C(C#N)C1c1ccco1 (configuration not stated) | -1.3% (inactive)
88 | CCCCOc1ccc(OCCCC)c2c1NC1(N2)C(=O)N(C(C)=O)c2ccccc21 | 59.6% (active)
89 | COC(=O)C1=C(C)n2cnnc2NC1c1ccc(Cl)cc1 (configuration not stated) | 6.1% (inactive)
90 | CCOC(=O)c1cccc(NC(=O)CSc2nnc(COc3ccccc3)n2CC)c1 | -20.1% (inactive)
91 | Cc1cc(Cl)ccc1OC(C)C(=O)Nc1ccccc1N1CCOCC1 (configuration not stated) | -12.8% (inactive)
92 | Cc1cccc2cc(CN(CCCO)C(=O)Nc3ccccc3Cl)c(=O)[nH]c12 | -2.4% (inactive)
93 | COc1ccccc1-c1nnc2sc(-c3cc4ccccc4o3)nn12 | 61.8% (active)
94 | COc1ccc(C(=O)CN2C(=O)NC3(CCCc4ccccc43)C2=O)cc1OC (configuration not stated) | 3.3% (inactive)
95 | CCC1S/C(=C(\C#N)C(=O)NCc2ccco2)N(c2ccc(F)cc2)C1=O (configuration not stated) | -16.6% (inactive)
96 | Cc1cc(NC(=O)NC(=O)c2cccc(OC(F)(F)C(F)F)c2)n[nH]1 | -3.6% (inactive)
97 | Cn1c(COc2ccccc2)nnc1SCCN1CCOCC1 | -8.5% (inactive)
